The antibiotic and cytotoxicity screens of Wong et al. (2023)
Out of some 39,000 compounds screened, about 3,300 (8.5%) were called active. This is one part of a sample in which actives are shown more often than they occur.

Each compound was assayed on HepG2 (assay: cytotoxicity call (relative viability < 0.9)). Conditions: 10 µM.
`C[C@@H]1CN([C@H](C)CO)C(=O)c2cc(NC(=O)Nc3cccc4ccccc34)ccc2O[C@H]1CN(C)Cc1ccncc1` was tested, and the cytotoxicity call was “inactive”.
In the case of `CO[C@@H]1CN(C)C(=O)c2cc(NC(=O)Nc3ccccc3F)ccc2OC[C@H](C)N(CCC(F)(F)F)C[C@@H]1C`, the cytotoxicity call is reported as “inactive”.
For `C[C@@H]1CCCCO[C@@H](CN(C)Cc2ccc(C(F)(F)F)cc2)[C@H](C)CN([C@@H](C)CO)C(=O)c2cc(NC(=O)CCCN(C)C)ccc2O1`, the cytotoxicity call was “inactive”.
For `O=C(CCNCCO)c1ccccc1`, the cytotoxicity call was “inactive”.
With `C[C@H](CO)N1C[C@H](C)[C@@H](CN(C)S(=O)(=O)c2ccc(Cl)cc2)Oc2ccc(NC(=O)C3CC3)cc2C1=O` the cytotoxicity call was “inactive”.
In the case of `C[C@@H]1CN([C@@H](C)CO)C(=O)c2cc(NS(=O)(=O)c3ccc(Cl)cc3)ccc2O[C@@H](C)CCCCO[C@@H]1CN(C)Cc1ccccc1`, the cytotoxicity call is reported as “active”.
In the case of `CC(=O)N[C@H]1C/C=C/C[C@@H](CC(=O)NCc2ccc(Cl)cc2)C(=O)NC[C@@H](c2ccccc2)OC1=O`, the cytotoxicity call is reported as “inactive”.
With `C[C@@H]1CN([C@@H](C)CO)C(=O)Cc2cc(NC(=O)Nc3ccc(C(F)(F)F)cc3)ccc2O[C@H]1CN(C)S(C)(=O)=O` the cytotoxicity call was “inactive”.
In the case of `C[C@@H]1CN([C@@H](C)CO)C(=O)c2cc(NS(C)(=O)=O)ccc2O[C@@H](C)CCCCO[C@@H]1CN(C)C(=O)CCCN(C)C`, the cytotoxicity call is reported as “inactive”.
For `O=C(C[C@@H]1C[C@@H]2c3cc(NC(=O)Nc4ccc(C(F)(F)F)cc4)ccc3O[C@@H]2[C@@H](CO)O1)NC1CCCCC1`, the cytotoxicity call was “inactive”.
For `C[C@@H]1CN([C@H](C)CO)C(=O)Cc2cc(NS(=O)(=O)c3ccc(F)cc3)ccc2O[C@H]1CN(C)Cc1ccncc1`, the cytotoxicity call was “inactive”.
For `C[C@@H]1CN([C@@H](C)CO)C(=O)c2cc(NS(=O)(=O)c3cccs3)ccc2O[C@@H](C)CCCCO[C@H]1CN(C)Cc1ccc2c(c1)OCO2`, the cytotoxicity call was “inactive”.
In the case of `Cc1noc(C)c1S(=O)(=O)Nc1ccc2c(c1)C(=O)N([C@H](C)CO)C[C@H](C)[C@H](CN(C)C(=O)Nc1ccc(C(F)(F)F)cc1)OCCCC[C@H](C)O2`, the cytotoxicity call is reported as “inactive”.
`CNC[C@@H]1Oc2ccc(NS(=O)(=O)c3cn(C)cn3)cc2CC(=O)N([C@H](C)CO)C[C@@H]1C` was tested, and the cytotoxicity call was “inactive”.
With `C[C@@H]1CN([C@H](C)CO)C(=O)Cc2cc(NC(=O)Nc3ccc4c(c3)OCO4)ccc2O[C@@H]1CN(C)Cc1ccc(-c2ccccc2)cc1` the cytotoxicity call was “active”.
In the case of `C[C@@H]1CN([C@H](C)CO)C(=O)c2cccc(NC(=O)Nc3cccc4ccccc34)c2O[C@@H]1CN(C)Cc1ccc(Oc2ccccc2)cc1`, the cytotoxicity call is reported as “inactive”.
With `Cc1cccc(C)c1OC[C@@H](C)N` the cytotoxicity call was “inactive”.
In the case of `C[C@H](CO)N1C[C@H](C)[C@@H](CN(C)S(=O)(=O)c2cccc(F)c2)Oc2ncc(C#CC3(O)CCCC3)cc2C1=O`, the cytotoxicity call is reported as “inactive”.
With `O[C@@H]1[C@@H](O)[C@H](Nc2ccccc2)OC[C@H]1O` the cytotoxicity call was “inactive”.
`CSc1ccc(-c2nnn(CC(N)=O)n2)cc1` was tested, and the cytotoxicity call was “inactive”.
For `COc1ccc(S(=O)(=O)Nc2ccc3c(c2)C(=O)N([C@@H](C)CO)C[C@H](C)[C@@H](CN(C)Cc2ccc(Oc4ccccc4)cc2)O3)cc1`, the cytotoxicity call was “inactive”.
In the case of `COc1ccc(CN(C)C[C@H]2OCCCC[C@H](C)Oc3ccc(NC(=O)Nc4ccc5c(c4)OCO5)cc3C(=O)N([C@@H](C)CO)C[C@@H]2C)cc1`, the cytotoxicity call is reported as “active”.
In the case of `C[C@@H]1CN([C@@H](C)CO)C(=O)c2cc(NC(=O)CCCCCC(=O)Nc3ccccc3N)ccc2O[C@H]1CN(C)Cc1ccc(C(F)(F)F)cc1`, the cytotoxicity call is reported as “inactive”.
With `C[C@@H]1CN([C@@H](C)CO)S(=O)(=O)c2ccc(C#CC3(O)CCCC3)cc2O[C@H]1CN(C)C(=O)c1ccccc1` the cytotoxicity call was “inactive”.
For `Cc1noc(C)c1S(=O)(=O)Nc1ccc2c(c1)C(=O)N([C@H](C)CO)C[C@@H](C)[C@H](CN(C)C(=O)Nc1ccc(C(F)(F)F)cc1)OCCCC[C@@H](C)O2`, the cytotoxicity call was “active”.
In the case of `C[C@@H]1CN([C@@H](C)CO)C(=O)c2cccc(NC(=O)c3cnccn3)c2O[C@@H]1CN(C)S(C)(=O)=O`, the cytotoxicity call is reported as “inactive”.
For `C[C@H]1CN([C@@H](C)CO)C(=O)Cc2cc(NS(=O)(=O)c3cccs3)ccc2O[C@@H]1CN(C)Cc1ccc(Oc2ccccc2)cc1`, the cytotoxicity call was “inactive”.
`CCOC(=O)c1cc2c(c(-c3cccc(C#CCN(C)C)c3)n1)[C@@H](CCO[Si](C)(C)C(C)(C)C)N([S@](=O)C(C)(C)C)C2` was tested, and the cytotoxicity call was “active”.
In the case of `C[C@@H]1CN([C@H](C)CO)C(=O)c2cc(NC(=O)Nc3ccccc3)ccc2O[C@@H](C)CCCCO[C@H]1CN(C)Cc1ccc(C(F)(F)F)cc1`, the cytotoxicity call is reported as “active”.
With `COc1ccc(S(=O)(=O)N(C)C[C@H]2OCCCC[C@@H](C)Oc3ccc(NS(=O)(=O)c4ccc(Cl)cc4)cc3C(=O)N([C@@H](C)CO)C[C@H]2C)cc1` the cytotoxicity call was “active”.
For `COc1ccc(S(=O)(=O)Nc2ccc3c(c2)CC(=O)N([C@@H](C)CO)C[C@@H](C)[C@H](CN(C)Cc2ccc(Cl)c(Cl)c2)O3)cc1`, the cytotoxicity call was “inactive”.
In the case of `CC(C)(C)OC(=O)C[C@H]1CC=CC[C@@H](CC(=O)N[C@@H](CO)Cc2ccccc2)C(=O)N[C@@H](C(C)(C)C)COC1=O`, the cytotoxicity call is reported as “inactive”.
For `C[C@@H]1CN([C@H](C)CO)C(=O)c2cc(NC(=O)Nc3ccc(C(F)(F)F)cc3)ccc2O[C@@H]1CN(C)Cc1ccc(C(F)(F)F)cc1`, the cytotoxicity call was “active”.
`Cc1ccc(N2CCC[C@]3(CCNC3=O)C2)nn1` was tested, and the cytotoxicity call was “inactive”.
With `Cc1noc(C)c1S(=O)(=O)Nc1ccc2c(c1)CC(=O)N([C@@H](C)CO)C[C@@H](C)[C@H](CN(C)S(=O)(=O)c1ccc(Cl)cc1)O2` the cytotoxicity call was “active”.
In the case of `C[C@@H](O)C#Cc1ccc2c(c1)O[C@H](CN(C)C(=O)c1ccncc1)[C@@H](C)CN([C@@H](C)CO)S2(=O)=O`, the cytotoxicity call is reported as “inactive”.
For `CC1(C)CC(=O)c2c(C(F)(F)F)nn(-c3ccc(C(N)=O)c(N[C@H]4CC[C@H](OC(=O)CN)CC4)c3)c2C1`, the cytotoxicity call was “active”.
With `COc1ccc(S(=O)(=O)Nc2ccc3c(c2)C(=O)N([C@@H](C)CO)C[C@@H](C)[C@@H](CN(C)CC2CC2)O3)cc1` the cytotoxicity call was “inactive”.
For `C[C@@H]1CN([C@H](C)CO)C(=O)c2cc(NS(=O)(=O)c3cccs3)ccc2O[C@H]1CN(C)S(=O)(=O)c1ccc(F)cc1`, the cytotoxicity call was “inactive”.
In the case of `C[C@@H]1CN([C@H](C)CO)C(=O)c2cc(NC(=O)CCCN(C)C)ccc2O[C@@H]1CN(C)S(=O)(=O)c1cn(C)cn1`, the cytotoxicity call is reported as “inactive”.
With `Cc1ccc(S(=O)(=O)N(C)C[C@H]2Oc3ccc(NC(=O)NC(C)C)cc3CC(=O)N([C@@H](C)CO)C[C@@H]2C)cc1` the cytotoxicity call was “inactive”.
For `O=C(C[C@H]1C[C@H]2c3cc(NC(=O)NC4CCCC4)ccc3O[C@H]2[C@H](CO)O1)NCc1ccc2c(c1)OCO2`, the cytotoxicity call was “inactive”.
With `C[C@H](CO)N1C[C@H](C)[C@H](CN(C)S(=O)(=O)c2cccc(F)c2)Oc2ncc(Br)cc2C1=O` the cytotoxicity call was “inactive”.
`COc1ccccc1NC(=O)N(C)C[C@@H]1Oc2ncc(C#CCN(C)C)cc2C(=O)N([C@H](C)CO)C[C@@H]1C` was tested, and the cytotoxicity call was “inactive”.
With `C[C@@H]1CCCCO[C@@H](CN(C)C(=O)CCC(F)(F)F)[C@@H](C)CN([C@H](C)CO)C(=O)c2cc(NC(=O)Cc3ccccc3)ccc2O1` the cytotoxicity call was “inactive”.
With `C[C@H](CO)N1C[C@H](C)[C@H](CN(C)C(=O)CCC(F)(F)F)OCCCC[C@H](C)Oc2ccc(NC(=O)CCC(F)(F)F)cc2C1=O` the cytotoxicity call was “inactive”.
With `Cc1ccc(S(=O)(=O)N(C)C[C@@H]2Oc3c(NC(=O)Nc4cccc5ccccc45)cccc3C(=O)N([C@@H](C)CO)C[C@H]2C)cc1` the cytotoxicity call was “inactive”.
With `C[C@H](CO)N1C[C@H](C)[C@H](CN(C)Cc2ccc3c(c2)OCO3)OCCCC[C@H](C)Oc2ccc(NC(=O)Nc3ccc(C(F)(F)F)cc3)cc2C1=O` the cytotoxicity call was “active”.
For `C[C@@H]1CN([C@@H](C)CO)C(=O)c2cc(NS(=O)(=O)c3ccc(F)cc3)ccc2O[C@@H](C)CCCCO[C@H]1CN(C)S(=O)(=O)c1ccc(Cl)cc1`, the cytotoxicity call was “inactive”.
In the case of `Cc1ccc(S(=O)(=O)Nc2ccc3c(c2)C(=O)N([C@H](C)CO)C[C@@H](C)[C@@H](CN(C)Cc2ccc(C(F)(F)F)cc2)OCCCC[C@@H](C)O3)cc1`, the cytotoxicity call is reported as “inactive”.
With `Cn1c(=O)c(F)c(Nc2ccc(I)cc2F)c2c(=O)n(C[C@@H](O)CO)cnc21` the cytotoxicity call was “active”.
For `C[C@H]1CN([C@@H](C)CO)C(=O)c2c(c3ccccc3n2C)-c2ccccc2CO[C@@H]1CN(C)S(=O)(=O)c1ccc(Cl)cc1`, the cytotoxicity call was “active”.
For `O=C1N[C@H](Cc2c[nH]c3ccccc23)COC(=O)[C@H](Cc2ccc(F)cc2)CC=CC[C@@H]1CC(=O)N(CCO)Cc1ccccc1`, the cytotoxicity call was “inactive”.
`O=C(O)Cc1ccc(CO)cc1` was tested, and the cytotoxicity call was “inactive”.
In the case of `Cc1noc(C)c1NC(=O)N(C)C[C@@H]1OCCCC[C@H](C)Oc2ccc(NS(=O)(=O)c3ccccc3)cc2C(=O)N([C@@H](C)CO)C[C@H]1C`, the cytotoxicity call is reported as “inactive”.
In the case of `COc1ccc(S(=O)(=O)Nc2ccc3c(c2)C(=O)N([C@H](C)CO)C[C@H](C)[C@H](CN(C)C(=O)CCC(F)(F)F)OCCCC[C@H](C)O3)cc1`, the cytotoxicity call is reported as “inactive”.
For `COc1cccc(NC(=O)N[C@@H]2CC[C@H](CC(=O)N3CCN(C)CC3)O[C@@H]2CO)c1`, the cytotoxicity call was “inactive”.
In the case of `Cc1ccc(S(=O)(=O)NCCC(=O)N2CCOCCOCCOCC2)cc1`, the cytotoxicity call is reported as “inactive”.
`Cc1c(C(N)=O)nnn1-c1ccc(F)cc1` was tested, and the cytotoxicity call was “inactive”.
`O=C(O)COc1nn(Cc2ccccc2)c2ccccc12` was tested, and the cytotoxicity call was “inactive”.
In the case of `O=C(CCCCCCC(=O)Nc1ccc([C@H]2O[C@@H](COc3ccccc3)C[C@H](c3ccccc3)O2)cc1)NO`, the cytotoxicity call is reported as “inactive”.
`COc1ccc(CN(C)C[C@H]2OCCCC[C@H](C)Oc3ccc(NC(=O)Nc4ccc(C(F)(F)F)cc4)cc3C(=O)N([C@@H](C)CO)C[C@H]2C)cc1` was tested, and the cytotoxicity call was “active”.
In the case of `C[C@@H]1CCCCO[C@@H](CN(C)C(=O)Nc2ccccc2)[C@H](C)CN([C@H](C)CO)C(=O)c2cc(NC(=O)NC3CCCCC3)ccc2O1`, the cytotoxicity call is reported as “inactive”.
For `C[C@@H]1CCCCO[C@H](CN(C)S(=O)(=O)c2ccc(Cl)cc2)[C@H](C)CN([C@H](C)CO)C(=O)c2cc(NC(=O)C3CCCCC3)ccc2O1`, the cytotoxicity call was “active”.
`C[C@@H]1CN([C@@H](C)CO)C(=O)Cc2cc(NC(=O)CCN3CCOCC3)ccc2O[C@@H]1CN(C)C(=O)NC1CCCCC1` was tested, and the cytotoxicity call was “inactive”.
For `C[C@@H]1CN([C@H](C)CO)C(=O)c2cc(NC(=O)Nc3ccc4c(c3)OCO4)ccc2O[C@H]1CN(C)Cc1ccc(C(F)(F)F)cc1`, the cytotoxicity call was “inactive”.
